Compound activity deposited in PubChem by several laboratories.
D1 allo mod: allosterically modulates the human D1 dopamine receptor; P21728; HEK293 D1, CRE-luciferase, dopamine EC30 potentiation; actives deviate in either direction; B-score at 10 µM; 58,000 tested, 5.9% active; AID 641;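 active = luminescence count or its row- and column-corrected plate score outside the 99.7% band of the plate's sample wells, on either side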
Target sequence (P21728 whole entry, looked up): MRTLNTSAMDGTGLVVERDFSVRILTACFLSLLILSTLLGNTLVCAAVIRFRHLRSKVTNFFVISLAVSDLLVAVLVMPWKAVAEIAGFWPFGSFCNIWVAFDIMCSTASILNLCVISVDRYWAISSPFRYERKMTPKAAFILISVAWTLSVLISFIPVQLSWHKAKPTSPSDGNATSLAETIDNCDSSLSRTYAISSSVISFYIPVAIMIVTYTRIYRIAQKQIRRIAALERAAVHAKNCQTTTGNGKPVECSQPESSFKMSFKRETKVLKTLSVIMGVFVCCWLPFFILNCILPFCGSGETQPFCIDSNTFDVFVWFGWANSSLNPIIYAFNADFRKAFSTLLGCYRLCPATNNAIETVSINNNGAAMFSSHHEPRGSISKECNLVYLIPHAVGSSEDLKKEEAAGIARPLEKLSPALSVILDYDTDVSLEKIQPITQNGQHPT
CYP2C9 inh: blocks human cytochrome P450 2C9 | inhibition, % at 5 µM | 96,000 tested, 20% active | CYP2C9 Supersomes, luciferin-H conversion, luminescence | P11712;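 active = blocking of liver enzyme CYP2C9 beyond about 50% at 5 µM, limit read from the data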
CYP2C19 inh: inhibitors of human CYP2C19; P33261; CYP2C19 Supersomes, luciferin-H EGE luminescence, 30 min; inhibition, % at 5 µM; 96,000 tested, 21% active; AID 778;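 active = CYP2C19 inhibition above a set limit at 5 µM in the primary screen, cut at about 50% in these data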;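 note: plate controls were negative control wells for no effect and 2.5 mM tranylcypromine positive control for full effect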
CYP2C9 activ: activators of human CYP2C9. P11712. recombinant CYP2C9, luciferin-H conversion, luminescence; active compounds read high; factor 1 = untreated enzyme, 0 = blocked. activation factor at 5 µM. 96,000 tested, 1.4% active;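 active = activation factor of 2 or more for CYP2C9 at a 5 µM dose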;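 note: 0 = sulfaphenazole-blocked wells and 1 = vehicle-only wells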
CYP2C19 activ: cytochrome P450 2C19 (human) activation; P33261; recombinant CYP2C19, luciferin-H EGE luminescence; active compounds read high; 0 = fully inhibited enzyme, 1 = untreated enzyme; activation factor at 5 µM; 96,000 tested, under 10 active; AID 1025;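 active = activation factor of at least 2 at 5 µM in the primary screen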;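 note: 0 = wells with 2.5 mM tranylcypromine and 1 = vehicle-only wells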
DAT uptake mod: modulates human dopamine transporter uptake under cocaine | Q01959 | LLC-PK1 hDAT cells, [14C]-dopamine uptake with cocaine IC80; actives deviate in either direction | B-score at 10 µM | 110,000 tested, 1.3% active;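 active = Z score or B-score, a plate-position-corrected score, falls beyond the plate's 99.7% confidence bounds, in either direction; inactive = both scores lie inside the 99.7% bounds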;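 note: scored against the spread of the other compound wells on the same plate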
D1 PAM confirm: confirmation of human D1 dopamine receptor allosteric modulators | shares compounds with D1 allo mod | HEK293 D1 CRE-luciferase, dopamine EC30 potentiation; active compounds read high | luminescence at 10 µM | 2,200 tested, 88% active | AID 642;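 active = luminescence in either of two replicates above the same-plate mean plus 3 SD of the low-dose dopamine control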
D1 ag no DA: secondary test of D1 modulators: activity without dopamine; HEK293 D1 CRE-luciferase, luminescence, no dopamine; active compounds read high; shares compounds with D1 allo mod; luminescence at 10 µM; AID 646; 1,900 tested, 0.8% active; in the data active = luminescence above about 3900
Isoprot counter: isoproterenol response counter-screen activity for D1 modulators; shares compounds with D1 allo mod; HEK293 D1 CRE-luciferase, isoproterenol EC30 counter-screen; calls only at 10 µM; 2,200 tested, 63% active; AID 647;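 active = luminescence in either replicate above plate mean of wells with a partly effective reference agonist dose plus 3 SD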;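 note: isoproterenol raises cAMP through native beta-adrenoceptor Gs so signal bypasses D1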
An asterisk follows results filed as active; i = inactive; · = not tested or not shown; + = active, no number. Shown are actives, neighbours in structure and some others; about 28% of the full set was active somewhere.

SMILES	D1 allo mod	CYP2C9 inh	CYP2C19 inh	CYP2C9 activ	CYP2C19 activ	DAT uptake mod	D1 PAM confirm	D1 ag no DA	Isoprot counter
Cc1cc2n(n1)C(c1ccsc1)Nc1ccccc1-2 (stereo unspecified)	14.3*	56.4*	61.1*	0.4	0.4	0.0152	15520*	·	+
CCOc1cc(C2C(C#N)=C(N)Oc3n[nH]c(-c4ccccc4)c32)ccc1O (stereo unspecified)	3.81*	93.8*	70.6*	0.1	0.3	-0.039	5848*	1448	i
CCN(CC)c1ccc2c(c1)OC(N)=C(C#N)C2c1cccnc1 (stereo unspecified)	9.28*	45.1	82.2*	0.5	0.2	-1.79	13200*	2064	+
COC(=O)c1ccc(Cn2cnc3c(sc4nc(N5CCOCC5)c5c(c43)CCCC5)c2=O)o1	6.76*	52.0*	22.3	0.5	0.8	0.569	8596*	1424	+
CC(=O)Nc1cc(C(=O)N2CCOCC2)ccc1S(=O)(=O)c1ccc(C)cc1	5.62*	-11.8	-0.1	1.1	1	2.16	5968	1596	i
Cc1cc(NC(=O)c2cncc(Br)c2)n(-c2ccccn2)n1	-0.723	-58.6	4.5	1.6	1	·	·	·	·
O=C(CCN1C(=O)CSC1=O)Nc1ccccc1	·	-11.2	-4.9	1.1	1	-0.743	·	·	·
CC(=O)OCc1nc2sc3c(c2c(=O)[nH]1)CCCC3	·	·	·	·	·	-0.561	·	·	·
Cc1ccccc1OCCn1nc(C(=O)O)c2ccccc2c1=O	3.94*	47.1	53.6*	0.5	0.5	0.571	7632*	1464	+
COc1ccc(/C=N/O)cc1COc1ccc(NC(C)=O)cc1	4.68*	·	·	·	·	0.525	6740*	1564	+
Cc1csc(NC(=O)C2CCCN2C(=O)Oc2ccccc2)n1 (stereo unspecified)	1.91	6.2	11.7	0.9	0.9	0.154	·	·	·
COC(=O)c1ccc(CSc2nc3c(c(=O)n2-c2ccc(F)cc2)SCC3)o1	·	·	·	·	·	0.369	·	·	·
CCOC(=O)C1/C(=N\O)CC(C)(O)C(C(=O)OCC)C1c1ccc(OC)c(OC)c1 (stereo unspecified)	·	3.4	5.7	1	0.9	-0.148	·	·	·
C/C(Cn1nnc([N+](=O)[O-])n1)=N\NC(=O)c1ccccc1	·	-9.9	12.0	1.1	0.9	-0.199	·	·	·
CCC(=O)n1nc(NCc2ccc(OC)c(OC)c2)nc1NCc1ccc(OC)c(OC)c1	5.96*	28.2	18.2	0.7	0.8	·	15072*	·	+
CN1CCN(C(=O)NC2CCCN2S(=O)(=O)c2ccc(Cl)cc2)CC1 (stereo unspecified)	-0.462	4.6	-2.0	1	1	0.108	·	·	·
Cc1cc(C(=O)Nc2ccc(S(=O)(=O)Nc3onc(C)c3C)cc2)c(C)o1	2.93*	-17.5	-21.9	1.2	1.2	0.404	8272*	1556	+
O=C(Nc1ccccc1)c1ccccc1O	-1.3	24.0	18.8	0.8	0.8	2.23	·	·	·
COc1ccc(CNc2nc(NCc3ccc(OC)cc3)n(S(C)(=O)=O)n2)cc1	4.7*	31.4	10.0	0.7	0.9	0.134	9448*	1620	+
COc1cc2c(cc1OC)-c1cc(NCc3ccccn3)nc(=O)n1CC2	5.2*	1.6	-4.5	1	1	0.182	10588*	1816	+
OCCn1nc2c3ccccc3nc-2n(-c2ccccc2)c1=S	5.86*	-7.7	47.3	1.1	0.5	-7.2*	7812*	1556	i
O=C(NCc1nc2ccccc2[nH]1)C1=C[C@@H](c2ccc3c(c2)OCO3)C[C@@H](OCc2ccc(CO)cc2)O1	·	·	·	·	·	0.787	·	·	·
Cc1ncc([N+](=O)[O-])n1CCO	1.91	·	·	·	·	-0.0657	·	·	·
